Assay: qHTS profiling of the MIPE4 collection as inhibitors of Plasmodium falciparum (DD2) proliferation (Rep 2) (AID 743346)
Conditions: P. falciparum Dd2 in erythrocytes, SYBR Green DNA, 72 h; at 9.64 µM (top of the series)
From the text: Plasmodium falciparum is a virulent malarial parasite that kills 1-2 million people worldwide each year. Transmitted by mosquitoes, the sporozoite form of the parasite enters the blood stream to infect hepatocytes, where they become merozoites that infect red blood cells (erythrocytes). Within erythrocytes, merozoites begin a […] cycle of growth and division, after which the parasite is released to infect new red blood cells. Gametocytes, which form within erythrocytes as well, circulate in the bloodstream and are ingested by the mosquito, thereby completing the life cycle. To profile malarial isolates for differential chemical responses and to identify inhibitors of malarial growth, an assay that measures P. falciparum growth and replication within erythrocytes was employed. This assay uses a DNA binding fluorescent dye (SYBR Green) to detect parasite DNA following cell lysis. Because mature erythrocytes lack DNA, only Plasmodium-derived DNA is detected.
The SYBR Green viability assay was adapted from a method described previously (Plouffe et al., 2008). For screening 3 ul culture medium was dispensed into 1536 well black clear bottom plates (Aurora Biotechnologies) using a Multidrop Combi (Thermo Fisher Scientific Inc.), 23 nL compounds in DMSO were added by a pin tool (Kalypsys), and 5 ul of erythrocytes infected with P. falciparum (0.3% parasitemia, 2.5% hematocrit final concentration) were added. The plates were incubated at 37 C in a humidified incubator in 5% CO2 for 72 h, and 2 ul lysis buffer (20 mM Tris HCl, 10 mM EDTA, 0.16% saponin, 1.6% triton X, 10X SYBR Green I supplied as 10,000X […] by Invitrogen) was added to each well. The plates were mixed for 25 sec with gentle shaking and incubated overnight at room temperature in the dark. The following morning, fluorescence intensity at 485(14) nm excitation and 535(25) nm emission wavelengths was measured on an EnVision (Perkin Elmer) plate reader. Plate reads were normalized relative to the control inhibitor (0.29 uM artemisinin) and vehicle (DMSO) wells present on each plate and then corrected by an algorithm using vehicle-only control plates at the beginning and end of the compound plate stack.

SMILES	parasite growth, % of control (lower = inhibition) [%]
Clc1ccc(COC(Cn2ccnc2)c2ccc(Cl)cc2Cl)c(Cl)c1 (stereo not given)	19.2

Same assay, conditions: P. falciparum Dd2 in erythrocytes, SYBR Green DNA, 72 h; at 28.5 µM

SMILES	parasite growth, % of control (lower = inhibition) [%]
Clc1ccc(COC(Cn2ccnc2)c2ccc(Cl)cc2Cl)c(Cl)c1 (stereo not given)	12.3

Same assay, conditions: P. falciparum Dd2 in erythrocytes, SYBR Green DNA, 72 h; at 28.5 µM unless noted

SMILES	parasite growth, % of control (lower = inhibition) [%]
O=C(O)CCC=CCC[C@@H]1[C@H](N2CCCCC2)[C@@H](O)C[C@@H]1OCc1ccc(-c2ccccc2)cc1	62.3
O=C1C(CCC(O)c2ccc(F)cc2)C(c2ccc(O)cc2)N1c1ccc(F)cc1 (stereo not given)	36.6
Cc1ccc2c(c1)c1c(n2CCc2ccc(C)nc2)CCN(C)C1	49.2
OC(c1cc(C(F)(F)F)nc2c(C(F)(F)F)cccc12)C1CCCCN1 (stereo not given)	23.2
N#CC1(c2cccc(C(=O)Nc3cc(Oc4ccc5nc(NC(=O)C6CC6)sc5n4)ccc3F)c2Cl)CC1	30.3
OC[C@H]1O[C@@H](OCCc2ccc(O)cc2)[C@H](O)[C@@H](O)[C@H]1O	131
Cn1cc(-c2ccc3nnc(Sc4ccc5ncccc5c4)n3n2)cn1	42.5
CC(C)CN(C[C@@H](O)[C@H](Cc1ccccc1)NC(=O)O[C@H]1CO[C@H]2OCC[C@H]21)S(=O)(=O)c1ccc(N)cc1	101
O=C(O)C1=CC(O)C(O)[C@H](O)C1 (stereo not given in full)	86.5
CC(O)=C(C#N)C(=O)Nc1ccc(C(F)(F)F)cc1	63.9
CN(C)c1ccc(-c2nc3ncc(Cl)c(N4CCN(CC(=O)Nc5nccs5)CC4)c3[nH]2)cc1	8.18
CCN(CCO)CCCOc1ccc2c(Nc3cc(CC(=O)Nc4cccc(F)c4)[nH]n3)ncnc2c1	17.8
COc1cc2c(cc1Cc1cccc(Cl)c1F)c(=O)c(C(=O)O)cn2[C@H](CO)C(C)C	16.6
N#CC(=C1Nc2ccccc2S1)c1ccnc(OCc2ccc(CN3CCOCC3)cc2)n1	35.2
CC[C@H](CC#N)OC(=O)N[C@@H](C)c1cccc(NC(=O)Nc2ccc(-c3cnco3)c(OC)c2)c1	17.5
Cc1ccccc1C(C(=O)NC1CCCCC1)N(C(=O)CNc1ccc(C#N)cc1)c1cccc(F)c1 (stereo not given)	75.5
CC(C)C[C@@H](C(=O)N[C@H](C(=O)OC1CCCC1)c1ccccc1)[C@H](O)C(=O)NO	29
C=C1c2cccc(O)c2C(O)=C2C(=O)[C@@]3(O)C(O)=C(C(N)=O)C(=O)[C@@H](N(C)C)[C@@H]3[C@@H](O)[C@H]12	24.1
C[C@H](c1ccc(F)cc1CCCC(=O)O)N(c1cc(F)ccc1F)S(=O)(=O)c1ccc(Cl)cc1	35.7

SMILES	parasite growth, % of control (lower = inhibition) [%]
CN(C)CCOc1ccc(-c2nc(-c3ccc4c(c3)CCC4=NO)c(-c3ccncc3)[nH]2)cc1	6.72
NS(=O)(=O)c1cc(Cl)c(Cl)c(S(N)(=O)=O)c1	88.2
CN(C)N=Nc1nc[nH]c1C(N)=O	87.6
CN(C)CCOc1ccc(C(=C(CCCl)c2ccccc2)c2ccccc2)cc1	19.5
CC1=C(C(=O)Nc2cc3cn[nH]c3cc2F)C(c2ccc(C(F)(F)F)cc2)CC(=O)N1 (stereo not given)	7.16
CO[C@H]1O[C@@H]2O[C@@]3(C)CC[C@@H]4[C@@H](C)CC[C@@H]([C@H]1C)[C@@]24OO3	9.94
O=C1NC(=O)C(c2cnc3ccccn23)=C1c1cn2c3c(cccc13)CN(C(=O)N1CCOCC1)CC2	59.2
CC(C)CN(C[C@H](O)[C@H](Cc1ccccc1)NC(=O)O[C@H]1CCOC1)S(=O)(=O)c1ccc(N)cc1	56.3
CCCCC[C@H](O)C=C[C@H]1[C@H](O)CC(=O)[C@H]1CCCCCCC(=O)O	71.7
COc1cc2nc(-c3cc(F)ccc3O)nc(N[C@@H]3CNC[C@@H]3C(C)(C)O)c2cc1OC	8.84
O=C(O)C1=CO[C@@H](O[C@@H]2O[C@H](CO)[C@H](O)[C@H](O)[C@H]2O)[C@@H]2C(CO)=CC[C@H]12	83.9
O=C(O)c1ccc(O)c2ncc(N3CCOCC3)cc12	16.8
Cc1ccccc1C(=O)c1ccc(Nc2ccc(Br)cc2N)cc1Cl	40
Cc1cc2nc3c(=O)[nH]c(=O)nc-3n(CC(O)C(O)C(O)CO)c2cc1C (stereo not given)	22.3
CC1(C)C(N(O)C(=O)Nc2ccc(Cl)cc2)N(c2ccc(Cl)cc2)C(=O)N1CC(=O)NN=CC=Cc1ccc([N+](=O)[O-])o1 (stereo not given)	18.3
CC(C)C[C@@H](N)[C@H](O)C(=O)N[C@H](C(=O)N[C@H](C(=O)N[C@@H](CC(=O)O)C(=O)O)C(C)C)C(C)C	127
CCCCOCCOc1nc(-c2ccc(C(=O)O)c(F)c2)sc1C	80.5
CN(C)c1nc(Cc2ccc(NC(=O)c3ccc(C(F)(F)F)cc3)cc2)nc(N(C)C)c1CC(=O)O	75.7
COc1cc(C=CC(=O)O)ccc1O	98.9
